Compound activity as filed in PubChem.
Shown are actives, neighbours in structure and some others; about 4.9% of the full set was active somewhere.
NLRP3 yeast inh = NALP3 inflammasome inhibitors in reconstituted yeast, primary screen, luminescence, uHTS; Yeast reconstituted NLRP3/ASC/caspase-1, beta-gal luminescence, 24 h; inhibition, % at 10 µM; 0.39% of 330,000 active; AID 2825, 2010;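 active = inhibition of 50% or more; inactive = inhibition below 50%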;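 also: plate controls were induced DMSO wells for no effect and uninduced yeast grown without galactose for full effect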
tim10-1 inh = growth inhibitors of tim10-1 mutant yeast, primary screen, luminescence, uHTS; S. cerevisiae tim10-1 ts strain growth, BacTiter-Glo, 24 h; inhibition, % at 20 µM; 2.2% of 330,000 active;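 active = inhibition of at least 40%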;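 also: mutant grown at 25 °C; 0% = DMSO wells with yeast and 100% = wells holding no yeast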
TIM10 inh = growth inhibitors of isogenic TIM10 control yeast, primary screen, counter-screen for tim10-1 yeast inhibitor project, luminescence, uHTS. S. cerevisiae TIM10 strain growth, BacTiter-Glo luminescence, 24 h. inhibition, % at 10 µM. 1.4% of 330,000 active. AID 463195, 2010;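 active = inhibition of 40% or more at the single tested concentration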;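 also: wild-type TIM10 isogenic control strain grown at permissive 25 °C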
SKKanGAS inh = S. pyogenes SKKanGAS growth inhibitors in kanamycin, primary screen, streptokinase expression inhibitor project, SKKanGAS strain, BacTiter-Glo luminescence; 6 h; inhibition, % at 7.5 µM; 1.3% of 300,000 active; AID 1662, 2009;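 active = mean replicate score, as percent of positive control median, at least 50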;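 also: strain carries kanamycin resistance gene driven by streptokinase promoter and grows in 40 µg/ml kanamycin; loss of luminescence reflects streptokinase promoter inhibition or plain growth inhibition; 0% = median of DMSO wells and 100% = positive control at its reference dose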
tim23-1 inh = growth inhibitors of tim23-1 mutant yeast, primary screen, luminescence, uHTS. S. cerevisiae tim23-1 growth, BacTiter-Glo luminescence, 24 h. inhibition, % at 20 µM. 1.3% of 330,000 active;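 active = growth inhibition of the mutant yeast at or above 50%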;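 also: temperature-sensitive mutant grown at 25 °C; plate controls were DMSO-treated mutant yeast for no effect and medium wells lacking yeast for full effect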
NALP1 yeast inh = NALP1 inflammasome inhibitors in reconstituted yeast, colorimetric, S. cerevisiae, triplicate retest; S. cerevisiae NALP1/ASC/caspase-1 growth, X-gal OD620, 72 h; 0.61% of 280,000 active; inhibition, % at 10 µM; in the data active = inhibition mostly above about 24%, no sharp cut-off; inactive = mostly below about 32%
tim10-1 conf = growth inhibitors of tim10-1 mutant yeast, confirmation, single concentration, luminescence, S. cerevisiae. S. cerevisiae tim10-1 ts strain growth, BacTiter-Glo, 24 h. inhibition, % at 20 µM. 56% of 7,400 active. shares compounds with tim10-1 inh;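 active = inhibition of yeast growth at or above a set limit in either of two repeat tests at 20 µM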;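 also: tim10-1 mutant grown at permissive 25 °C to find synthetic lethal compounds; 0% = DMSO yeast wells and 100% = medium wells without yeast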
TIM10 conf = growth inhibitors of wild-type TIM10 yeast, confirmation, counter-screen for tim10-1 synthetic lethality project, single concentration, luminescence, S. cerevisiae; shares compounds with TIM10 inh; S. cerevisiae tim10 strain growth, BacTiter-Glo luminescence, 24 h; inhibition, % at 10 µM; 63% of 4,600 active; AID 463215, 2010;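 active = inhibition of yeast growth at or above a set limit in either of two replicates at 10 µM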;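 also: this counterscreen used the strain with wild-type TIM10; 0% = yeast with DMSO and 100% = medium wells lacking yeast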
tim23-1 conf = tim23-1 mutant yeast growth inhibitors, confirmation, luminescence, single concentration. shares compounds with tim23-1 inh. S. cerevisiae tim23-1 growth, BacTiter-Glo luminescence, 24 h. inhibition, % at 20 µM. 83% of 4,400 active. AID 463218, 2010;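 active = inhibition above about 39% in either of two replicate wells at 20 µM, limit read from the data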;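 also: temperature-sensitive tim23-1 mutant grown at 25 °C; 0% = DMSO wells with yeast and 100% = medium wells without yeast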
* = called active by the depositor; / = no result given.

SMILES	NLRP3 yeast inh	tim10-1 inh	TIM10 inh	SKKanGAS inh	tim23-1 inh	NALP1 yeast inh	tim10-1 conf	TIM10 conf	tim23-1 conf
C=CCOC(=O)C(C#N)c1nc2ccccc2nc1N1CCN(c2ccccc2OCC)CC1 (configuration not stated)	12	26	-3	5	19	21	/	/	/
C=CC(=O)N=c1sc2ccccc2n1-c1ccccc1	28	51*	33	-9	53*	-20	25	/	15
O=C(COc1ccc2c(c1)OCO2)Nc1nncs1	0	12	0	-6	18	10	/	/	/
Cc1ccc(S(=O)(=O)c2c(C)nn(C(C)(C)C)c2OC(=O)c2ccco2)cc1	18	47*	31	4	64*	13	32*	/	46*
CCOc1c(Br)cc(/C=C2\N=C(C)OC2=O)cc1Br	1	61*	28	2	59*	19	33*	/	64*
C(=N\Nc1nc2ccccc2s1)/c1ccco1	15	16	8	-18	42	-1	/	/	/
COC(=O)c1cc(-c2ccc(NC(C)=O)cc2)nc2ccccc12	23	50*	36	-2	53*	-3	38*	/	57*
COC(=O)c1ccccc1NC(=O)C1CCN(c2ncnc3c2nc2n3CCCCC2)CC1	8	15	3	6	20	7	/	/	/
O=C(Nc1ccc(S(=O)(=O)N2CCOCC2)cc1)C1CCN(S(=O)(=O)c2ccc(F)cc2)CC1	-1	-6	-3	2	-9	/	/	/	/
CNC(=S)/N=C/NOCc1c(Cl)cccc1Cl	-16	63*	53*	4	54*	21	55*	54*	60*
CC(/C=N/NC(=O)c1ccncc1)=C\c1ccccc1	4	2	5	-8	10	5	/	/	/
Cc1ccc(C(=O)Nc2nnc(C3CCCCC3)s2)o1	18	46*	24	-10	52*	18	35*	/	45*
COc1cc(OC)cc(-c2c(C#Cc3ccsc3)c3cc(-c4ccc5c(c4)OCCO5)ccc3n2C)c1	5	-2	9	/	4	/	/	/	/
O=C1c2cccc3cc([N+](=O)[O-])cc(c23)C(=O)N1CC1CCCO1 (configuration not stated)	18	41*	15	5	52*	/	23	/	44*
O=S(=O)(c1ccc(Cl)cc1)n1ccc(-c2cccc(OCc3c(F)cccc3Cl)c2)n1	2	14	2	-4	4	-6	/	/	/
Cc1nc([N+](=O)[O-])c(N2CCN(Cc3ccccc3)CC2)n1Cc1ccccc1	25	26	4	-2	3	8	/	/	/
O=C(Cc1ccccc1F)Nc1cc(S(=O)(=O)N2CCOCC2)ccc1N1CCCC1	7	7	0	/	1	/	/	/	/
CC1CCN(C(=O)CSCC(=O)Nc2nc(-c3cccs3)cs2)CC1	25	43*	31	-6	54*	-75	27	/	49*
Nc1ccc(C#Cc2ccc3c(=O)c4ccccc4oc3c2)cc1	22	21	9	13	10	11	/	/	/
Cn1nnnc1N=N/C(=N/Nc1ccccc1)c1ccccc1	44	55*	69*	15	75*	13	26	70*	60*
O=C(Oc1ccc(F)c(F)c1)c1ccc2c(=O)n3c(nc2c1)CCC3	-17	24	8	4	12	/	/	/	/
COc1ccc(NC(=O)CCC(=O)N/N=C/c2ccc([N+](=O)[O-])s2)cc1	6	50*	83*	7	62*	28	39*	25	62*
